# Shown are actives, neighbours in structure and some others; about 1.5% of the full set was active somewhere.
# TrxR1 inh: qHTS Assay for Inhibitors of Mammalian Selenoprotein Thioredoxin Reductase 1 (TrxR1): qHTS | Thioredoxin reductase 1, cytoplasmic (Rattus norvegicus), O89049 | recombinant rTrxR1, NADPH fluorescence consumption, selenite substrate | Potency, µM (highest dose often 114 µM), hits mostly inhibitors | hit rate 1% among 390,000 | AID 588453, 2011; note: nearly all actives have a fitted effect of over 65% in size
#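 Rat TrxR1 (90 nM in the dispensed reagent) was pre-reduced with 400 uM NADPH for 5 min at room temperature, then incubated with compound for 15 min. After 400 uM selenite was added, NADPH fluorescence (Ex 340/Em 450 nm) was followed for 8 min.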
# TrxR1 substrate: qHTS Assay for Substrates of Mammalian Selenoprotein Thioredoxin Reductase 1 (TrxR1): qHTS. Thioredoxin reductase 1, cytoplasmic (Rattus norvegicus), O89049. purified TrxR1 substrate turnover, NADPH consumption readout. Potency, µM (doses to about 114 µM). hit rate 0.01% among 390,000; note: nearly all actives have a fitted effect of over 50% in size
#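 Rat TrxR1, dispensed at 90 nM, was prereduced with 400 uM NADPH (final) for 5 min at ~22 deg C, then incubated with compound 15 min before 400 uM selenite. A first-read NADPH fluorescence drop versus no-compound background flagged substrates.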
# FBPA coupling cs: qHTS Assay for Inhibitors of Fructose-1,6-bisphosphate Aldolase from Giardia Lamblia: Coupling assay counterscreen; coupling enzyme system counterscreen, AmpLite Red fluorescence; activity change, negative = inhibition, % at 58.2 µM, hits read low; hit rate 0.67% among 290,000; in the data active = activity change below about -30%
#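 Counterscreen lacking aldolase: glyceraldehyde-3-phosphate coupling-enzyme reagent preincubated 10 min at RT with compound (at 57.5 uM final), then substrate/coupling system with AmpLite Red added; fluorescence read at 525/598 nm after 20 min RT.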
# mIDH1 inhibitor: qHTS for Inhibitors of mutant isocitrate dehydrogenase 1 (IDH1): qHTS; Isocitrate dehydrogenase [NADP] cytoplasmic (Homo sapiens), O75874; IDH1-R132H enzyme, NADPH consumption, diaphorase/resazurin fluorescence; Potency, µM (doses to about 76.6 µM), usual class: inhibitors; hit rate 0.093% among 390,000; AID 602179, 2012; note: nearly all actives have a fitted effect of over 65% in size
# Target sequence (O75874 whole entry R132H, stated change not applied): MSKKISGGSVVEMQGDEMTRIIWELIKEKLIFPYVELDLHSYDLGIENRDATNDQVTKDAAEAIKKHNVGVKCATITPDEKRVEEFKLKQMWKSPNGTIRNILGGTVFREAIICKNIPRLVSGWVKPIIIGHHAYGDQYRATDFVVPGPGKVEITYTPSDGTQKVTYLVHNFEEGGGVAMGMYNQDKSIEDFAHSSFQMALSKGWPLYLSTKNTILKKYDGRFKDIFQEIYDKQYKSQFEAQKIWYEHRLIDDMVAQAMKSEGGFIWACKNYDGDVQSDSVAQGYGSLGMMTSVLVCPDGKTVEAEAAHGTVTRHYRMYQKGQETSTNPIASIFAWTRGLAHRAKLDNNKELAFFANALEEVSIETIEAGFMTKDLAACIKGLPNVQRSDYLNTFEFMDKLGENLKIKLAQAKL
#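 IDH1-R132H (0.5 ug/mL dispensed) in pH 7.5 Tris buffer was preincubated 30 min with compound, then given a substrate mix of 0.016 mM NADPH and 2 mM alpha-KG for 80 min at room temperature; remaining NADPH was read by diaphorase/resazurin fluorescence.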
# Eya2 inh: qHTS Assay for Inhibitors of the Phosphatase Activity of Eya2; Potency, µM (series often up to 76.9 µM), actives largely listed as inhibitors; hit rate 0.006% among 330,000; Protein phosphatase EYA2 (Homo sapiens), O00167; recombinant Eya2, OMFP fluorescence dephosphorylation (OMFP is methylfluorescein phosphate); AID 488837, 2010
#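 Eya2 protein (added as 0.2 uM solution) was preincubated with compound for 10 min at ambient temperature in 50 mM HEPES pH 7.5, 50 mM NaCl, 5 uM MgCl2, 0.05% BSA, 1 mM DTT. OMFP (added at 50 uM) then reacted 10 min; fluorescence read at 485/525 nm.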
# Hits are given with their value; - = inactive; ? = inconclusive; . = no result shown; ! = not active in a repeat; [ ] = dose if it differs, or a comment. Unless noted, calls come from the whole dose curve; as a rule, active = well fitted curve in the direction sought with a large enough effect; inconclusive = small, poorly fitted or top-dose-only effect, or another doubt; inactive = no such curve, though single readings can be large; an effect the other way counts as inactive or inconclusive.
SMILES,TrxR1 inh,TrxR1 substrate,FBPA coupling cs,mIDH1 inhibitor,Eya2 inh
Cc1ccc(S(=O)(=O)NCCOC(=O)Nc2sc(=S)n(C)c2C)cc1,7.08µM,-,-,-,-
O=C(NCCCc1cnc[nH]1)NCCCN(Cc1ccc(Cl)cc1)c1ccc(Br)cn1,-,-,.,.,.
COc1ccc(N(C(=O)CCl)C(C(=O)NCCc2ccccc2)c2cccs2)cc1 (centres undefined),11µM,-,-,-,-
O=Cc1cc2c3c(c1)CCCN3CCC2,-,-,.,.,.
COc1ccccc1NC(=O)CCCC(=O)OCC(=O)c1ccc(F)cc1,-,-,.,-,-
OCC1=C[C@@H](O)[C@@H]2C=CO[C@@H](OC3O[C@H](CO)[C@@H](O)[C@H](O)[C@H]3O)[C@H]12 (some centres undefined),.,.,-,.,.
COc1cc2nc(N3CCN(C)CC3)nc(NC3CCN(C)CC3)c2cc1OC,?,-,.,.,.
O=C(CC(Nc1ccc(Cl)cc1)C(=O)O)c1ccccc1 (centres undefined),28µM,-,-,-,-
Cc1cc(C(=O)c2ccccc2)c(NC(=O)CCl)s1,20µM,-,-,-,-
OC(CN1CCCCC1)c1ccccc1 (centres undefined),-,-,.,.,.
Cn1c(SCC(=O)N/N=C/C=C/c2ccco2)nc2ccccc21,45µM,-,-,-,-
C[C@H](N)C(=O)N[C@@H](CO)C(=O)N[C@H](C(=O)N[C@H](C(=O)N[C@H](C(=O)N[C@@H](CC(N)=O)C(=O)N[C@@H](Cc1ccc(O)cc1)C(=O)N[C@H](C(=O)O)[C@@H](C)O)[C@@H](C)O)[C@@H](C)O)[C@@H](C)O,.,.,-,.,.
CCCCNC(=O)Nc1cc(C(F)(F)F)c[nH]c1=O,-,-,-43,-,-
C=C1C=C(C(F)F)n2ncc(C(=O)N3CCCCC3)c2N1,-,-,.,.,.
CC[C@@]1([C@@H]2O[C@@H]([C@H]3O[C@@](O)(CO)[C@H](C)C[C@@H]3C)C[C@@H]2C)CC[C@@H]([C@]2(C)CCC3(C[C@H](O)[C@@H](C)[C@@H]([C@@H](C)[C@@H](OC)[C@H](C)C(=O)O)O3)O2)O1 (some centres undefined),.,.,-,.,.
Cc1[nH]n(-c2ncc(-c3ccc(Cl)cc3)s2)c(=O)c1C(c1ccc(Cl)cc1)C(C#N)C#N (centres undefined),11µM,-,-,?,-
C=CCOC(=O)N[C@@H](c1ccc(Br)cc1)C(C(C)=O)C(C)=O,.,.,-,.,.
Cc1[nH][nH]c(=O)c1C(c1c(C)[nH][nH]c1=O)c1cn(C)c2ccccc12,-[11.4 µM],-,-65,-,-
CCOC(=O)c1ccc(NC2SC(=O)N(Cc3cccc(C(=O)O)c3)C2=O)cc1 (centres undefined),79µM,-,.,-,.
COC(=O)NC(/C=C/c1ccccc1)C(C(C)=O)C(=O)OC (centres undefined),.,.,-,.,.
CCCC1Cc2c(sc3ncnc(N)c23)CO1 (centres undefined),50.1µM,-,-,-,-
O=C(O)CC1CCC(=C(Cl)Cl)C1 (centres undefined),1µM,-,-,-,-
CCC(C)CC(C)CC(C)C(=O)/C=C(/O)C(C)CC(C)C/C=C/C(C)C(O)C(C)C(O)CC1CCC(C)(C)O1 (centres undefined),.,.,-,.,.
Cc1cnc2ccccc2c1/C=C/c1ccc(N)cc1,?,-,.,.,.
COc1ccc(CN(Cc2ccccc2)C(=O)c2ccncc2)cc1COc1ccc(NC(C)=O)cc1,-,-,.,.,.
SMILES,TrxR1 inh,TrxR1 substrate,FBPA coupling cs,mIDH1 inhibitor,Eya2 inh
CC(C)(C)OC(=O)NCCCC1=CC2=CC(=O)C(C)(OC(=O)c3cccs3)C(=O)C2=CO1 (centres undefined),.,.,-,.,.
COc1cccc(CCc2nnc(CCC(=O)N3CCN(Cc4ccccn4)CC3)o2)c1,31.6µM,-,-,-,-
CCc1nnc(N/N=C/c2ccc(-c3ccc([N+](=O)[O-])cc3)o2)n1N,-,-,-37,-,-
Cc1ccc(O)c(NC(=O)CCS(=O)(=O)c2nc(-c3cccs3)cc(C(F)(F)F)n2)c1,20µM,-,.,-,.
Cc1c(Cl)cccc1NC(CC(=O)c1ccccc1)C(=O)O (centres undefined),3.5µM,-,-,-,-
O=C(C[N+]1(CCO)CCOCC1)c1cccs1,-,-,.,.,.
O=C(CC(Nc1cccc(Cl)c1Cl)C(=O)OCC(=O)c1cccs1)c1ccccc1 (centres undefined),?,-,-,-,-
Cc1nnc(N/N=C/c2cc(C)n(-c3ccc(F)cc3)c2C)n1N,-,-,-42,-,-
